For 16 molecules, growth results are on record in PubChem BioAssay (NCI).

Compounds without any hit were thinned out: in the full panel of roughly 83,000, 20% have a hit.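 Compound tested at a single concentration for 48 hours in 96-well plates; a percent growth value below 10 was scored as active.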 Values without a mark were called inactive. Active and inactive are the calls of the source.

What all share (test): NCI-60 one-dose screen, 48 h (100 = growth as untreated, 0 = no growth, -100 = all killed)
Holding throughout (conditions): 10 µM unless noted

The test system of assay [1] is T-47D breast.
Assay [2] deals with BT-549 breast.
In assay [3] the test system is MDA-MB-435 melanoma.
Assay [4] deals with SW-620 colon.
Assay [5] relates to MCF7 breast.
Assay [6] relates to HCT-116 colon.
The test system of assay [7] is HCC-2998 colon.
Assay [8] has as its system KM12 colon.

As to `COc1ccc(-c2nc(SCC(C)C)nc(Nc3ccc(C(=O)O)cc3)c2C#N)cc1`, the growth in assay [1] is 87.3%; in assay [2], 85.6%; in assay [3], 99.5%; in assay [4], 102%; in assay [5], 67.2%; in assay [6], 85.1%. Besides, the growth in assay [7] was 97.7%; in assay [8] it was 91.8%.

For `CCCCN(CCCC)CC(O)CN(CC)CC` (stereo not drawn), the growth was 97.6% in assay [1]; 96.1% in assay [2]; 92.2% in assay [3]; 99.3% in assay [4]; 96% in assay [5]; 97% in assay [6]. The growth was 102% in assay [7] and 108% in assay [8].

With `Nc1nc2c(c3cnccc13)C(c1cccc(Cl)c1)Cc1cnccc1-2` (stereo not drawn), the growth in assay [1] was 47.9%; in assay [2], -12% (active); in assay [3] it was -22.9% (active); in assay [4] it was 24.2%; in assay [5], 11.1%; in assay [6], 6.83% (active). For the same molecule, the growth is 41.7% in assay [7] and 13.7% in assay [8].

As for `Cc1ccc(CC(=O)O)c(C)c1`, the growth is 97.1% in assay [1]; 119% in assay [2]; 108% in assay [3]; 102% in assay [4]; 95.7% in assay [5]; 107% in assay [6]. Moreover, the growth in assay [7] was 89.8%; in assay [8], 105%.

On to `O=C(CBr)OCc1ccc([N+](=O)[O-])o1`, for which the growth in assay [1] was 95.2%; in assay [2] it was 118%; in assay [3], 107%; in assay [4], 83.2%; in assay [5], 98.4%; in assay [6], 106%. The growth in assay [7] is 95.2%; in assay [8], 105%.

Consider `CCCCCCCCCCCCCCCCC(=O)O.CCCCCCCCCCCCCCCCCC(=O)O.CCCCCCCCCCCCCCCCCC(=O)O.CCCCCCCCCCCCCCCCCC(=O)O.CCCCCCCCCCCCCCCCCC(=O)O.CO[CH-]OC12COC1CC(O)C1(C)C(O)C(OC(C)O)C3=C(C)C(OC(=O)C(O)C([NH-])c4ccccc4)CC(O)(C(OC(=O)c4ccccc4)C21)C3(C)C.[Cu+].[Zn].[Zn].[Zn].[Zn].[Zn]` (stereo not drawn), for which the growth in assay [1] is 45.9%; in assay [2], 46.2%; in assay [3], 10.9%; in assay [4], 44.7%; in assay [5] it was 22.1%; in assay [6] it was 13.3%. Moreover, the growth is 21.6% in assay [7] and 19.9% in assay [8].

As to `CC[C@H](Nc1ncnc2nc[nH]c12)c1nc2cccc(NCc3ccc(C(=O)NO)nc3)c2c(=O)n1-c1ccccc1`, the growth in assay [1] was 6.8% (active); in assay [2], 13.3%; in assay [3], 25.4%; in assay [4], 47.2%; in assay [5] it was 13.3%; in assay [6], 9.03% (active). For the same molecule, the growth was 67.6% in assay [7] and 60.9% in assay [8].

As to `CCCCCCCCCCCCCCCCCCOP(=O)(O)O`, the growth in assay [1] is 106%; in assay [2], 114%; in assay [3] it was 101%; in assay [4], 91.3%; in assay [5], 101%; in assay [6], 106%. Besides, the growth is 108% in assay [7] and 110% in assay [8].

Take `COc1cc2c(/C=C3\C(=O)Nc4ccc(Br)cc43)c(Cl)n(C)c2cc1C`: the growth is 64.4% in assay [1]; 35.1% in assay [2]; 7.32% (active) in assay [3]; 31.9% in assay [4]; 23.9% in assay [5]; 5.1% (active) in assay [6]. The growth was -39.4% (active) in assay [7] and -21.5% (active) in assay [8].

For `CCOC(=O)c1cc(C(=O)c2ccc(Br)cc2)n2cc(C)cc(C)c12`, the growth is 80.3% in assay [1]; 79% in assay [2]; 102% in assay [3]; 103% in assay [4]; 90% in assay [5]; 75.3% in assay [6]. The growth in assay [7] was 102%; in assay [8], 98.9%.

As to `O=C(OCC1CC2(Cl)C(Cl)=C(Cl)C1(Cl)C2(Cl)Cl)C1C(C(=O)OCC2CC3(Cl)C(Cl)=C(Cl)C2(Cl)C3(Cl)Cl)C2(Cl)C(Cl)=C(Cl)C1(Cl)C2(Cl)Cl` (stereo not drawn), the growth is 105% in assay [1]; 97.5% in assay [2]; 106% in assay [3]; 107% in assay [4]; 96.9% in assay [5]; 101% in assay [6]. Also, the growth was 102% in assay [7] and 101% in assay [8].

As for `CC[C@H](Nc1ncnc2nc[nH]c12)c1nc2cccc(NCc3ccc(C(=O)NO)o3)c2c(=O)n1-c1ccccc1`, the growth in assay [1] is 80.8%; in assay [2], 86%; in assay [3] it was 105%; in assay [4], 107%; in assay [5], 91.4%; in assay [6], 96.9%. Moreover, the growth in assay [7] was 104%; in assay [8], 103%.

`COc1cccc(Cn2cc3c(c2)-c2oncc2CC3)c1`: the growth in assay [1] is 65.2%; in assay [2], 66%; in assay [3], -47% (active); in assay [4], 26.4%; in assay [5], 18.4%; in assay [6], 8.74% (active). The growth in assay [7] was -32.4% (active); in assay [8], 5.03% (active).

Turning to `O=C(O)CC1Cc2ccccc2C1C(=O)O` (stereo not drawn), the growth in assay [1] was 101%; in assay [2], 89.7%; in assay [3], 108%; in assay [4], 98.4%; in assay [5], 105%; in assay [6], 93.5%. For the same molecule, the results for the growth in assay [7] and in assay [8] were 104% and 96.7%, respectively.

With `COc1cc(/C=C/C(=O)/C=C(/C=C/c2ccc(OC(C)=O)c(OC)c2)OB(F)F)ccc1OC(C)=O`, the growth was 41.9% in assay [1]; 37.3% in assay [2]; 41% in assay [3]; 17.5% in assay [4]; 21.5% in assay [5]; 6.64% (active) in assay [6]. Besides, the growth in assay [7] is 100%; in assay [8] it was 73.8%.

For `CCCCCCCCCCC(C[N+](C)(C)C/C=C/c1ccccc1)C(O)c1ccccc1` (stereo not drawn), the growth is 10.3% in assay [1]; -6.83% (active) in assay [2]; -66% (active) in assay [3]; 2.5% (active) in assay [4]; -66.9% (active) in assay [5]; -87.7% (active) in assay [6]. In addition, the results for the growth in assay [7] and in assay [8] were 7.77% (active) and -97.5% (active), respectively.
